Test results reported in ChEMBL document CHEMBL1961873, “Compounds: GSK PKIS; Assays: Nanosyn kinase panel” (2012).

biological target: Tyrosine-protein kinase Lyn (Homo sapiens) (UniProt P07948); settings: at 1 µM
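Note: kinase tested as its LYN B splice variant, values given as mean percent inhibition.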

Tyrosine-protein kinase Lyn (Homo sapiens), sequence (P07948 2-512 limits assumed): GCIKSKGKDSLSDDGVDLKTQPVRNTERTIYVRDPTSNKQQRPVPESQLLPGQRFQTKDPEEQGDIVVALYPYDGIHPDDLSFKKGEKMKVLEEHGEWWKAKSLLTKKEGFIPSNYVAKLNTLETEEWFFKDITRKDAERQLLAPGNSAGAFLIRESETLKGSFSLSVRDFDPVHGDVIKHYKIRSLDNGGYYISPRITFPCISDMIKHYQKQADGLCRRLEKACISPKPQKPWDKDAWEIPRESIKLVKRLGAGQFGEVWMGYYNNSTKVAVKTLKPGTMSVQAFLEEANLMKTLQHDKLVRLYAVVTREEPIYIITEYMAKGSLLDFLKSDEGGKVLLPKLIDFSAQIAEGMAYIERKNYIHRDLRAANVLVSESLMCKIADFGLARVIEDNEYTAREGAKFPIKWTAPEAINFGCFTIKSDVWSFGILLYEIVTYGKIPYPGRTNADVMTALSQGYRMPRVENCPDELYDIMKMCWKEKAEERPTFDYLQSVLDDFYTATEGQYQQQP

Question: How did the inhibition turn out when `Nc1nc(-c2cccc(Cl)c2)c(-c2ccc3ncccc3n2)s1` was run?
Answer: The inhibition was 13.2%.

Question: `CCn1c(-c2nonc2N)nc2c(C#CC(C)(C)O)nc(OC[C@H](N)c3ccccc3)cc21` was tested. Which inhibition did it give?
Answer: Its inhibition is 4.2%.

Question: `COc1cc(/C=N/Nc2ncnc3[nH]ncc23)ccc1O` was tested. Which inhibition did it give?
Answer: Its inhibition is 59.6%.

Question: How did the inhibition turn out when `CC(=O)Nc1cccc(C#Cc2cncnc2Nc2ccc(OCc3cccc(F)c3)c(Cl)c2)c1` was run?
Answer: The inhibition was 0.14%.

Question: `N#Cc1c(NC(=O)c2ccc(F)cc2)sc2c1CCCC2` was tested. Which inhibition did it give?
Answer: The inhibition was 2.84%.

Question: For `Cc1cccc(Nc2ncc(-c3ccccc3)o2)c1`, which inhibition is on record?
Answer: The inhibition was 7.24%.

Question: `O=C(O[C@H]1CN[C@H](C#Cc2cc3ncnc(Nc4ccc(Cc5ccccc5)cc4)c3s2)C1)N1CCOCC1` was tested. Which inhibition did it give?
Answer: Its inhibition is 3.75%.

Question: For `COC(=O)c1sc(-n2cnc3cc(OC)c(OC)cc32)cc1OCc1ccccc1C(F)(F)F`, which inhibition is on record?
Answer: Its inhibition is 14.7%.

Question: `CN1CCC(n2cnc(-c3ccc(F)cc3)c2-c2ccnc(Nc3ccccc3)n2)CC1` was tested. Which inhibition did it give?
Answer: The inhibition was 13.9%.

Question: `CNC(=O)c1cccc(C#Cc2cncnc2Nc2ccc(OCc3cccc(F)c3)c(Cl)c2)c1` was tested. Which inhibition did it give?
Answer: The inhibition was 2.83%.

Question: With `CS(=O)(=O)CCNCc1ccc(-c2ccc3ncnc(Nc4ccc(OCc5ccccc5)c(C(F)(F)F)c4)c3c2)o1` as the molecule, how does the inhibition read?
Answer: The inhibition was 2.28%.

Question: `Nc1ncc(-c2cccc(S(N)(=O)=O)c2)c2scc(-c3ccc(F)c(Cl)c3)c12` was tested. Which inhibition did it give?
Answer: The inhibition was 50%.

Question: For `CC(C)(CO)CNC(=O)c1ccc2c(c1)/C(=N/Nc1ccc(S(N)(=O)=O)cc1)C(=O)N2`, which inhibition is on record?
Answer: Its inhibition is 8.71%.

Question: For `CCCN1CCC(c2ccc(Nc3nc(Nc4cc(F)ccc4C(N)=O)c4cc[nH]c4n3)c(OC)c2)CC1`, which inhibition is on record?
Answer: The inhibition was 7.3%.

Question: `CCn1c(-c2nonc2N)nc2cnc(Oc3cccc(NC(=O)c4ccc(N(C)C)cc4)c3)cc21` was tested. Which inhibition did it give?
Answer: Its inhibition is 1.31%.

Question: `Fc1ccc(-c2nn3ccccc3c2-c2ccncc2)cc1` was tested. Which inhibition did it give?
Answer: Its inhibition is 4.71%.

Question: With `COc1ccc(-c2oc3ncnc(N)c3c2-c2ccc(NC(=O)Nc3cc(C(F)(F)F)ccc3F)cc2)cc1` as the molecule, how does the inhibition read?
Answer: The inhibition was 93.2%.
